# From PubChem BioAssay
# GLP1R inv ag: acts as inverse agonist at human GLP-1 receptor; HEK293 GLP-1R CRE-luciferase, luminescence, 24 h; GLP-1R form is constitutively active; P43220; hit rate 1.6% among 410,000; Potency, µM (top dose mostly 38.3 µM), for inactives: top-dose activity change, negative = inhibition, hits mostly inhibitors; further: on the % scale 0 is the no-effect control and ±100 the full control effect; nearly all actives have a fitted effect of over 55% in size
# Target sequence (P43220 whole entry, looked up): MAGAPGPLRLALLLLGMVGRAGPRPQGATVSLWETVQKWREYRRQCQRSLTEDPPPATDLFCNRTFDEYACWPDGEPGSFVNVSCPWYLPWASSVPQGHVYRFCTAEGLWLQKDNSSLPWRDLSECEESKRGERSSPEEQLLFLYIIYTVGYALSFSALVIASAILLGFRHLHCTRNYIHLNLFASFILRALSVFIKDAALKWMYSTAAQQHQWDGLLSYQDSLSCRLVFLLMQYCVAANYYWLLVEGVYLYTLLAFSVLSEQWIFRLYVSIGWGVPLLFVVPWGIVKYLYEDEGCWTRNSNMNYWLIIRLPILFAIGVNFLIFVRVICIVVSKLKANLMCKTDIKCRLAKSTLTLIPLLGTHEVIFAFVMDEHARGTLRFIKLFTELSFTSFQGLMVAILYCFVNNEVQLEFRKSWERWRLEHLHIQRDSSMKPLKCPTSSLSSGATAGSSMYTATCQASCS
#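 Inverse agonism was detected as reduced cAMP-driven luciferase luminescence after 24 h compound treatment. The cells were HEK293 clones expressing constitutively active human GLP-1R with the reporter. Reporter-only and GPR119 cell lines served as counterscreen controls.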
# S2 tox: reduces viability in counter-screen for ATXN expression inhibitors. S2 cells (HEK-293 line with an ATXN2-luciferase reporter) viability, CellTiter-Fluor protease fluorescence, 24 h. AID 651635. hit rate 0.49% among 400,000. Potency, µM (top dose mostly 56.7 µM), hits mostly cytotoxic; further: nearly all actives have a fitted effect of over 40% in size
# TGFb SMAD3 inh: blocks TGF-b signaling; HepG2 CAGA-GFP TGF-b/SMAD3 reporter, GFP fluorescence, 18 h; TGF-beta stimulated, 500 pg/mL final; Potency, µM (highest dose often 46.1 µM), for inactives: at the highest dose activity, negative = inhibition, usual class: inhibitors; hit rate 1.2% among 410,000; further: on the % scale 0 is the no-effect control and ±100 the full control effect; nearly all actives have a fitted effect of over 65% in size
#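 HEPG2 CAGA-GFP cells (1000/well, DMEM with 1% FBS) were pre-incubated 2 h at 37 degrees C, given compound by pin tool, then stimulated with TGF-beta at 500 pg/mL final for 18 h before per-cell GFP fluorescence imaging.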
# GLP-1R agonist: GLP-1 receptor (human) agonism; P43220; HEK293 GLP-1R CRE-luciferase, luminescence, 4-6 h; cells express a hypersensitive GLP-1R form; Potency, µM (doses to about 45.6 µM), without a hit: at the highest dose activation, usual class: activators; hit rate 0.007% among 380,000; AID 624172; further: % of control where 0% means no effect
# HepG2 tox: HepG2 cytotoxicity, counter-screen for TGF-b inhibitors. HepG2 CAGA-GFP viability, ATP luminescence, 18 h. Potency, µM (highest dose often 46.1 µM), without a hit: at the highest dose activity change, negative = cytotoxicity, hits mostly cytotoxic. hit rate 0.76% among 410,000. AID 588856
#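 HepG2 CAGA-GFP cells (1000/well, DMEM with 1% FBS) received compound, then TGF-beta at 500 pg/mL final, and were incubated 18 hours at 37 degrees C. Viability was read by CellTiter-Glo luminescence. Media-only wells were set as complete cell-killing and DMSO as no toxicity.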
# ATXN2 expr inh: inhibitors of ATXN2 expression | HEK-293 ATXN2-luciferase reporter, luminescence, 24 h | Potency, µM (series often up to 57 µM), inactives show at the top dose activity change, negative = inhibition, usual class: inhibitors | hit rate 0.72% among 360,000 | AID 1745845; further: on the % scale 0 is the no-effect control and ±100 the full control effect; nearly all actives have a fitted effect of over 55% in size
#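 qHTS (up to 57 uM final) was run with 24 h compound exposure of reporter cells at 37 °C. Each well was multiplexed: SteadyGlo luminescence measured ATXN2-luciferase expression after a fluorogenic Gly-Phe-AFC viability readout (25 uM final).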
# * marks the source's active call; other numbers are inactive results; i = inactive; ? = inconclusive; · = not tested or not shown; ! = a repeat was not active; [ ] = dose if it differs, or a comment. Compounds with a hit are over-represented: about 3.7% of the library has one in this group of screens. The call rests on the fitted dose curve; in most records, active means well fitted curve in the direction sought with a large enough effect; inconclusive means small, poorly fitted or top-dose-only effect, or another doubt; inactive means no such curve, though single readings can be large; an effect the other way counts as inactive or inconclusive. Potency means the concentration at half of the fitted maximal effect.
SMILES,GLP1R inv ag,S2 tox,TGFb SMAD3 inh,GLP-1R agonist,HepG2 tox,ATXN2 expr inh
O=c1c2c([N+](=O)[O-])cc([N+](=O)[O-])cc2sn1-c1ccc(Br)cc1,-43.9%,i,0.0%,-1.4%,-0.5%,-0.1%
C[C@H](O)[C@@H]1C(=O)N2CCc3c([nH]c4ccccc34)[C@@H]2C[C@@H]1N(C)C(=O)Nc1cc(Cl)cc(Cl)c1,10µM*,?,?,-6.0%,-12.2%,0.0%
COc1ccc(NC(=O)C(C)n2nc(-c3cc(C)ccc3C)c3c(c2=O)CCCC3)cc1 (stereo not given),?,?,?,·,-37.8%,-29.4%
COC(=O)C1C(=O)C2=C(CC1C)NC(C)=C(C(=O)OC(C)C)C2c1ccc(C)o1 (stereo not given),-5.3%,i,18.2%,-12.5%,-8.2%,11.9%
CN(CC(=O)Nc1ccc(F)cc1Cl)Cc1cccs1,?,i,-5.9%,26.0%,-6.9%,-3.7%
COc1ccccc1NC(=O)CSc1nnc(C2CCCCC2)n1-c1ccccc1,3.16µM*,i,2.1%,13.8%,0.7%,-4.6%
COc1cc(OC)cc(C(=O)NC2CCCN(Cc3ccc(Cl)cc3)C2)c1 (stereo not given),11.2µM*,?,-0.6%,8.9%,-5.8%,·
O=C(NCCn1cc(SCc2ccccc2)c2ccccc21)c1ccccc1F,10µM*,?,?,18.7%,-22.0%,-32.7%
O=c1[nH]nc(Sc2ncnc3sccc23)n1CCc1ccccc1,5.62µM*,i,-13.4%,-6.8%,-10.8%,-6.8%
Cc1ccc(C)c(N2CCN(C(=O)c3ccccc3Br)CC2)c1,?,i,-15.2%,0.8%,-38.9%,2.9%
Cc1ccc(C)c(NC(=O)CSc2n[nH]c(-c3ccccn3)n2)c1,?,?,-20.5%,1.6%,-4.2%,17.8µM*
COc1ccc(Cn2c(SCc3ccc(C)cc3)nc3cc(OC)c(OC)cc3c2=N)cc1Cl,-13.4%,15.8µM*,?,1.0%,5.62µM*,28.2µM*
CC1=C(C(=O)OCCOc2ccccc2)C(c2ccc(C)o2)C2=C(CC(C)(C)CC2=O)N1 (stereo not given),7.94µM*,i,8.9%,-0.7%,-1.5%,-17.2%
Cc1cc(Nc2cccc(Cl)c2)nc2ccc(NC(=O)c3cccc(N(C)C)c3)cc12,5.62µM*,i,-1.8%,-3.3%,-28.3%,-12.2%
COc1ccc(S(=O)(=O)Nc2ccc3c(c2)n(C)c(=O)n3C)cc1OC,103.1%,i,-5.6%,22.5%,-29.6%,65.7%
CCOc1cc(CNCCSc2nnnn2C)cc(Br)c1OCc1ccccc1F,?,?,?,18.6%,-52.3%,-23.3%
Cc1ccc2cc3cc(C(=O)N4CC(C)CC(C)C4)oc3nc2c1 (stereo not given),7.94µM*,i,3.5%,20.9%,-56.7%,22.4%
CCCc1nc2ccccc2c(C(=O)OCC(=O)N2CCc3ccccc32)c1CC,2.82µM*,?,?,-4.1%,4.4%,-3.4%
CC(=O)Oc1c(-c2ccc(Br)o2)oc2ccccc2c1=O,5.62µM*,·,?,0.1%,-30.0%,?
CCCCNC(=O)c1c(CSc2ccc(Cl)cc2)noc1C(=O)NCc1ccccc1,?,i,-24.3%,7.1%,-30.5%,-13.8%
C=C1CCC[C@]2(C)C[C@H]3OC(=O)C(CN4CCCCC4CO)[C@H]3CC12 (stereo not given in full),63.2%,i,?,0.4%,-65.5%,7.3%
COc1ccc(S(=O)(=O)Nc2cc(Cl)ccc2OC)cc1,1.41µM*,?,-7.5%,-1.5%,-0.6%,-11.4%
C/C(CC1CC2=C(CC1(C)C)C(C)(C)CCC2)=N\NC(N)=S (stereo not given),?,·,7.94µM*,3.6%,11.2µM*,?
O=C(COC(=O)c1ccccc1)NCCCCc1ccccc1,-18.0%,i,-1.2%,-0.9%,-30.1%,·
COc1ccc(-n2c3c(cc(C(=O)NNc4ccccc4)c2=O)C(=O)CC(C)(C)C3)cc1,1µM*,?,5.8%,12.4%,2.6%,?
SMILES,GLP1R inv ag,S2 tox,TGFb SMAD3 inh,GLP-1R agonist,HepG2 tox,ATXN2 expr inh
C[C@H](O)[C@@H]1CN2CCc3c([nH]c4ccc(-c5ccc6c(c5)OCO6)cc34)[C@@H]2C[C@@H]1N(C)C(=O)Nc1cc(Cl)cc(Cl)c1,2.82µM*,15.8µM*,?,-4.4%,-94.9%,20µM*
O=C(CCC1CCCC1)N1CCc2c([nH]c3ccccc23)C1c1ccc(Cl)cc1 (stereo not given),3.16µM*,·,-9.4%,·,-30.8%,·
CC1=NN(C(=O)c2ccccc2Br)C(O)(c2ccc(Cl)cc2)C1 (stereo not given),3.16µM*,i,?,10.5%,-52.7%,·
Cc1cc(C)c2c(c1)C1C=CCC1C(C(=O)O)N2 (stereo not given),·,·,-6.4%,·,5.4%,·
CCOC(=O)c1ccc(N2CCN(c3ccccc3F)CC2)c(NC(=O)Nc2ccccc2)c1,2.51µM*,i,0.4%,4.1%,-1.9%,17.1%
CC(NC(=O)c1cc(F)ccc1F)c1nnc2n1CCN(Cc1ccco1)CC2 (stereo not given),·,i,·,·,·,·
CSc1nc2c(c(=O)[nH]c(=O)n2C)n1C/C=C(\C)Cl,83.1%,i,-12.7%,24.4%,-10.1%,11.8%
Cc1nc(C)c(C(=O)Nc2ncc([N+](=O)[O-])s2)o1,3.98µM*,?,-12.9%,-3.2%,-23.9%,?
CC(C)(C)c1cc(C=O)cc(C(C)(C)C)c1O,·,i,·,·,·,4.1%
Oc1ccccc1-c1nc2c3ccccc3c3ccccc3c2[nH]1,?,i,15.8µM*,-4.8%,-37.6%,?
CCN(Cc1ccccc1)S(=O)(=O)c1ccc(C(=O)N(CCCN(C)C)c2nc3ccc(F)cc3s2)cc1,5.62µM*,?,?,-1.0%,-106.1%,?
